Compound activity as filed in PubChem.
Compounds with a hit are over-represented: about 2.2% of the library has one in this group of screens.
Myeloid diff 2 – myeloid differentiation induction | ER-HoxA9 myeloid progenitors, lysozyme-GFP differentiation, flow cytometry | calls only at 10 µM | 360,000 compounds, 1% hits;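 active means normalized GFP-positive differentiation at or above the plate's own cutoff, the solvent-only control mean plus 3 SD; inconclusive means no clear call, values can overlap the other calls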;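 further: cells exposed to compound for four days before flow analysis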
iPSC survival up – hiPSC single-cell survival enhancement | survival enhancement, % at 20 µM | ATPlite luminescence; 100% = ROCK inhibitor wells, 0% = DMSO | 360,000 compounds, 0.044% hits; in the data active means survival enhancement above about 18%;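 further: cells exposed to compounds for 16 hours before the ATP read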
MIN6 prolif – MIN6 beta-cell proliferation induction; proliferation, % at 10 µM; 330,000 compounds, 0.29% hits; MIN6 cells proliferation, ATPlite luminescence, 48 h; cells starved in 0.2% serum; 100% = growth in 10% serum;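 active means compounds whose signal lies at least 3.5 SD above the mean of all wells on their plate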
Cardio protect – protects H9c2 cardiomyocytes from peroxide injury; H2O2 injury protection, ATPLite, 2 h; protection from H2O2 cell death, % at 20 µM; 360,000 compounds, 0.63% hits; AID 588492;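 active means compounds giving at least 50% protection of heart cells from peroxide-induced death in the single-dose screen, raw or plate-pattern-corrected value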
ABCB6 inh 2 – inhibitors of human ABC transporter ABCB6; Q9NP58; K562-ABCB6 porphyrin accumulation, flow cytometry, 1 h; active compounds read low; fluorescence ratio to DMSO, % at 10 µM; 360,000 compounds, 0.19% hits; AID 602162;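 active means fluorescence ratio to DMSO below 75%, the collection mean minus 3 SD; inconclusive means too few cells collected in the well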;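 further: signal is porphyrin accumulated inside mitochondria; lower ratio means ABCB6 inhibition with less porphyrin fluorescence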
Myeloid diff – compounds promoting myeloid differentiation; shares compounds with Myeloid diff 2; ER-HoxA9 myeloid progenitors, GFP/Mac1 double-positive flow; calls only; 2,300 compounds, 2% hits;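 active means share of green or green-and-red cells above 9 and 9% in run 1 or 4 and 3% in run 2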
GFP autofluor – counter-screen for myeloid differentiation promoters: compound fluorescence; shares compounds with Myeloid diff 2; ER-HoxA9 myeloid progenitors, no estrogen, GFP autofluorescence flow cytometry; vehicle wells 0%, positive control 100%; fluorescence response, % (concentration not given with the values); 2,300 compounds, 7.4% hits; AID 651707;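 active means over 5% cells positive for green fluorescent reporter, or over 2% positive for both it and APC stain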
Calls only; – = inactive; ? = inconclusive; · = no result given; + = active, no number.

SMILES	Myeloid diff 2	iPSC survival up	MIN6 prolif	Cardio protect	ABCB6 inh 2	Myeloid diff	GFP autofluor
CN(Cc1ccccc1)C(=O)c1ccc(NC(=O)Cc2cccc(NC(=O)C3CCCN(C(=O)C4CCCC4)C3)c2)cc1 (configuration not stated)	–	–	–	–	–	·	·
O=C(NC1CCCC1)C1CCCN(S(=O)(=O)c2ccc(F)cc2)C1 (configuration not stated)	–	–	–	–	–	·	·
Cn1c(=O)c2c(nc(SCC(=O)N3c4ccccc4CCc4ccccc43)n2C)n(C)c1=O	+	–	·	–	–	–	–
COc1ccc(N/C=C2/CCCCC2=O)cc1	–	–	–	–	–	–	–
C[C@H](CO)N1C[C@H](C)[C@@H](CN(C)C(=O)Nc2ccc3c(c2)OCO3)Oc2c(NC(=O)C3CC3)cccc2C1=O	–	–	–	–	–	·	·
CC(=O)Oc1cc(C)cc2oc(=O)cc(-c3ccccc3)c12	–	–	–	–	–	–	–
CNC(=O)c1ccsc1NC(=O)CCS(=O)(=O)c1ccc(F)cc1	–	–	–	–	–	·	·
CCCc1c(C(=O)Nc2ccc(F)cc2C)cnn1-c1ccccc1	–	–	–	–	–	·	·
CCOc1ccccc1NC(=O)Cn1c(=O)c2ccccc2n(CC)c1=O	–	–	–	–	–	·	·
COc1ccc(/C=N/Nc2c(Cl)cc(Cl)cc2Cl)cc1CN1CCOCC1	–	–	–	–	–	–	–
NCCCC(=O)O	–	–	–	–	–	·	·
COc1cc(S(=O)(=O)NCc2ccc3c(c2)OCO3)c(OC)cc1C	–	–	–	–	–	·	·
CCC(=O)c1c[nH]c(C(=O)NCc2ccccc2OC)c1	–	–	–	–	–	·	·
CC1=C(C(=O)Nc2ccc(C)cc2C)C(c2cccc([N+](=O)[O-])c2)n2nc(C(=O)OC(C)C)nc2N1 (configuration not stated)	–	–	–	–	–	·	·
CC(=Nc1ccccc1C)C1=C(O)CSC1=O	+	–	–	–	–	–	–
CCN(Cc1ccccc1)C(=O)c1ccc(CS(=O)c2ccccc2C)o1 (configuration not stated)	–	–	–	–	–	·	·
O=C(CN1CC(=O)Oc2ccccc21)OCC(=O)c1ccccc1	–	–	–	–	–	·	·
COc1cc(C(=O)NCc2nnc(SCC(=O)N3CCC(C)CC3)o2)cc(OC)c1OC	–	–	–	–	–	·	·
OC(c1ccccc1)(c1ccccc1)C1CCN(CCCOc2ccc3c(c2)CCCC3)CC1	+	–	·	·	–	–	–
COc1cc(OC)c2c(c1O)OC(c1ccccc1)CC2=O (configuration not stated)	–	–	–	–	–	·	·
O=C(Cc1cn2ccsc2n1)NCCc1ccc(F)cc1	–	–	–	–	–	–	–
C[C@H]1CN([C@@H](C)CO)C(=O)CCCn2nncc2CO[C@H]1CN(C)S(=O)(=O)c1cccc(F)c1	–	–	·	–	–	–	–
CCOC(=O)N1CCN(C(=O)C(=O)Nc2ccc3nc4n(c(=O)c3c2)CCCCC4)CC1	–	–	–	–	–	·	·
CCn1nnnc1SCC(=O)N1CCCc2ccccc21	–	–	–	–	–	–	–
O=C(Nc1ccnn1C1CCN(C(=O)c2ccc(F)c(Cl)c2)CC1)C1CC1	–	–	–	–	–	·	·
SMILES	Myeloid diff 2	iPSC survival up	MIN6 prolif	Cardio protect	ABCB6 inh 2	Myeloid diff	GFP autofluor
O=C(O)c1csc(-c2cccc(Cl)c2)n1	–	–	–	–	–	·	·
NS(=O)(=O)c1ccc(N/C=C\C(=O)c2ccncc2)cc1	–	–	–	–	–	·	·
COc1cc(/C=C(\C#N)C(=O)Nc2ccccn2)ccc1O	–	–	–	–	–	·	·
CC(=O)c1sc(NC(=O)c2cc3c(C)nn(-c4ccccc4)c3s2)nc1C	–	–	–	–	–	·	·
Cc1ccc(-c2nn(CCC(=O)Nc3cccnc3)c(=O)c3ccccc23)cc1	–	–	–	–	–	·	·
CCN(CC)c1ccc(C=C(c2nnnn2-c2ccc(C)cc2)c2nnnn2-c2ccc(C)cc2)cc1	–	–	–	–	–	–	–
CCOc1ccc(C(=O)Nc2ccc3c(c2)OCCO3)cc1	–	–	–	–	–	·	·
